# Assay outcomes: PubChem, several laboratories
# CYP2C9 inhib = blocks human cytochrome P450 2C9. AID 777. inhibition, % at 5 µM. P11712. actives 20% (n = 96,000). CYP2C9 Supersomes, luciferin-H conversion, luminescence;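 active = blocking of liver enzyme CYP2C9 beyond about 50% at 5 µM, limit read from the data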
# Target sequence (P11712 whole entry, looked up): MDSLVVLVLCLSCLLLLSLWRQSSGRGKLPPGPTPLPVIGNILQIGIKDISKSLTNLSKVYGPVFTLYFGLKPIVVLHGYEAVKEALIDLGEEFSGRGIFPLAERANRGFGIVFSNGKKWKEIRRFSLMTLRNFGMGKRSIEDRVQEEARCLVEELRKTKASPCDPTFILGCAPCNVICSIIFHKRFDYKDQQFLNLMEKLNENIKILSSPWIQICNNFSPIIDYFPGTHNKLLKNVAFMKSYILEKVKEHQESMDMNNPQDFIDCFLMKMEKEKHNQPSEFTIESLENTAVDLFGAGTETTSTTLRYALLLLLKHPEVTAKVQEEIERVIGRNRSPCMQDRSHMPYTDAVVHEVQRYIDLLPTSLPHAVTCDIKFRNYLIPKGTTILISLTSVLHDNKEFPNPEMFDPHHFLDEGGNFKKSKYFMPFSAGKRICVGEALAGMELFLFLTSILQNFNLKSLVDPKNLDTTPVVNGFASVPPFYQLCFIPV
# CYP2C19 inh = human CYP2C19 inhibition. P33261. CYP2C19 Supersomes, luciferin-H EGE luminescence, 30 min. inhibition, % at 5 µM. actives 21% (n = 96,000). AID 778;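 active = CYP2C19 inhibition above a set limit at 5 µM in the primary screen, cut at about 50% in these data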;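 also: plate controls were negative control wells for no effect and 2.5 mM tranylcypromine positive control for full effect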
# Pyk2 oligo antag = Pyk2 (human) oligomerization antagonism; Q293 cells, Pyk2 FERM NanoBiT luminescence; active compounds read low; actives 0.83% (n = 99,000); z-score (the deposit names both 25 µM and 10 µM); AID 1347419; Q14289;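 active = Z-score of -3 or lower, scaled per plate to the spread of control and sample wells; inactive = z-score above -3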;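 also: negative z-score means lost luminescence so less FERM oligomerization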
# Cav32 inh = blocks human Cav3.2 T-type calcium channel; O95180; Cav3.2-expressing cells, Fluo-4 calcium fluorescence FDSS; active compounds read low; B-score at 10 µM; actives 4% (n = 100,000);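 active = single-dose well whose peak fluorescence ratio is a statistical outlier from its plate by either plate-standardised score or position-corrected B-score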
# CYP2C19 act = activators of human cytochrome P450 2C19. 96,000 tested, under 10 active. P33261. AID 1025. recombinant CYP2C19, luciferin-H EGE luminescence; active compounds read high; 0 = fully inhibited enzyme, 1 = untreated enzyme. activation factor at 5 µM;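 active = activation factor of at least 2 at 5 µM in the primary screen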;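 also: 0 = wells with 2.5 mM tranylcypromine and 1 = vehicle-only wells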
# CYP2C9 activ = CYP2C9 (human) activation; P11712; recombinant CYP2C9, luciferin-H conversion, luminescence; active compounds read high; factor 1 = untreated enzyme, 0 = blocked; activation factor at 5 µM; actives 1.4% (n = 96,000);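 active = activation factor of 2 or more for CYP2C9 at a 5 µM dose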;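 also: 0 = sulfaphenazole-blocked wells and 1 = vehicle-only wells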
# Numbers without * were called inactive; . = no result given. Sampled rows, rich in hits. Any-hit rate of the full collection: about 27%.
SMILES,CYP2C9 inhib,CYP2C19 inh,Pyk2 oligo antag,Cav32 inh,CYP2C19 act,CYP2C9 activ
COC(=O)c1cccc(S(=O)(=O)N2CCCCC2)c1,8.0,58.2*,0.79,-0.838,0.4,0.9
Cc1nc(Oc2cccc(Cl)c2)c2oc3ccccc3c2n1,2.9,-3.6,-0.27,-1.01,1,1
Cc1ccc(Oc2cc(C)nc(-c3ccccc3O)n2)cc1,78.8*,76.3*,0.75,0.443,0.2,0.2
Cc1cc(NC(=O)Cc2cccs2)nn1CC(=O)NCc1ccco1,-11.3,0.7,-0.38,.,1,1.1
COC(=O)C1=C(CSc2nc3ccccc3o2)NC(=O)NC1c1cc(C)ccc1C (configuration not stated),78.5*,77.0*,-2.18,.,0.2,0.2
COc1ccc(CNC(=S)Nc2cccc(C)c2)cc1,-24.8,81.4*,0.41,-0.596,0.2,1.2
O=C(CN1CCC(n2nnc3cc(F)ccc32)CC1)N1CCc2ccccc2C1,14.2,52.2*,-0.19,-0.429,0.5,0.9
CCN(CC)S(=O)(=O)c1ccc(C(=O)NCc2n[nH]c(=S)n2Cc2ccccc2)cc1,13.9,-6.7,1.05,-4.1*,1.1,0.9
CCCCOc1cccc(C(=O)NNC(=S)NC2CCCCC2)c1,.,.,0.19,-5.85*,.,.
Cc1onc(-c2ccccc2Cl)c1C(=O)Nc1ccc(F)c(F)c1,69.6*,89.5*,-0.84,-4.08*,0.1,0.3
O=C(N/N=C\c1ccc(Sc2ccccn2)o1)c1cccc(F)c1,59.5*,59.3*,-1.27,1.17,0.4,0.4
O=C(CN(Cc1ccco1)C(=O)CNS(=O)(=O)c1ccccc1)NCc1ccccc1,27.2,60.8*,-0.86,-0.00422,0.4,0.7
CN(C(=O)CSc1nc(-c2ccccc2)cs1)C1CCS(=O)(=O)C1 (configuration not stated),-303.5,60.0*,0.12,-0.231,0.4,4*
CCOC(=O)c1sc(=S)n(-c2cccc(C(F)(F)F)c2)c1SC,60.7*,0.7,-1.35,-0.0183,1,0.4
COc1ccc(C2=[N+]([O-])C(C)(C)N(O)C2C)cc1 (configuration not stated),.,.,-0.32,-0.178,.,.
CCN(CC)S(=O)(=O)c1cc(C(=O)NC2CCCCC2)ccc1C,64.9*,42.8,-0.88,0.607,0.6,0.4
O=C(Oc1ccc(Br)cc1C(=S)N1CCCC1)c1ccccc1Cl,35.4,57.3*,-1.47,-1.1,0.4,0.6
Cn1ccnc1C(O)(c1nnc(-c2ccccc2)o1)C(F)(F)F (configuration not stated),-3.6,-8.0,1.01,-0.162,1.1,1
O=C(CSc1ncnc2c1oc1ccccc12)NCc1ccc(F)cc1,72.4*,65.4*,.,-1.14,0.3,0.3
CCOC(=O)C1(CC/C(C)=N\NC(N)=O)CC(C)(C)OC1=O (configuration not stated),.,.,0,.,.,.
COCc1nnc(NC(=O)c2sc3ccccc3c2Cl)s1,43.4,4.5,-0.54,0.524,1,0.6
Cc1ccc(N2C(=O)c3oc4ccccc4c(=O)c3C2c2cccc(O)c2)nc1 (configuration not stated),.,.,.,-0.0282,.,.
O=C(c1ccc(CS(=O)(=O)c2ccccc2)o1)N1CCOCC1,23.2,18.3,.,-0.659,0.8,0.8
Cc1ccc(OC(=O)C(C)c2cccc(C(=O)c3ccccc3)c2)cc1 (configuration not stated),9.4,38.1,0.29,-1.42,0.6,0.9
COc1ccc(-c2nn3c(-c4ccccc4)nnc3s2)cc1,70.2*,73.6*,-1.61,0.978,0.3,0.3
SMILES,CYP2C9 inhib,CYP2C19 inh,Pyk2 oligo antag,Cav32 inh,CYP2C19 act,CYP2C9 activ
CCC(CC)C1C(C#N)=C(N)Oc2n[nH]c(-c3ccccc3)c21 (configuration not stated),-22.2,57.0*,-0.22,0.43,0.4,1.2
CC1CCN(S(=O)(=O)c2ccc(NC(=O)CSc3nnnn3C)cc2)CC1,-0.6,-2.2,-0.31,-0.112,1,1
CN(C)S(=O)(=O)c1cccc(NC(=O)c2cc3ccccc3o2)c1,61.2*,21.0,-0.74,-0.0289,0.8,0.4
CCCCCOC(=O)CSc1nnc(-c2ccccc2)c(=O)[nH]1,60.1*,24.3,1.81,-0.861,0.8,0.4
COc1cc(OC)cc(C(=O)N2CCN(Cc3cccc(F)c3)CC2)c1,-32.4,98.0*,-0.28,-0.0336,0,1.3
O=C1CC2(CCCCC2)Oc2ccc(F)cc21,.,.,.,0.472,.,.
COc1cccc(OC)c1C(=O)Nc1cc(Cl)ccc1N1CCOCC1,61.7*,41.4,-0.04,-0.213,0.6,0.4
Cc1c(NC(=O)C2CCCN(S(=O)(=O)c3cnc[nH]3)C2)c(=O)n(-c2ccccc2)n1C (configuration not stated),-6.6,-10.5,.,.,1.1,1.1
CCOC(=O)c1ccccc1NC(=O)/C(C)=C/C(=O)O,-19.4,-18.4,0.87,-0.703,1.2,1.2
COc1ccc(N(C(C)C(=O)NCc2ccco2)S(C)(=O)=O)cc1 (configuration not stated),8.5,6.4,0.06,-0.00989,0.9,0.9
CC1Cc2ccccc2N1C(=O)CSc1nnc(-c2ccccc2)c(-c2ccccc2)n1 (configuration not stated),99.7*,84.9*,-1.39,-3.4,0.2,0
COc1cccc(C(=O)CSc2nnc(-c3cccs3)o2)c1,.,.,0.78,0.0589,.,.
CCOc1ccc(S(=O)(=O)Nc2ccc(F)cc2)c(C)c1C,99.6*,100.1*,-2.42,-4.7*,0,0
Cc1ccc(C(=O)N(Cc2nc(-c3ccc(C)cc3)no2)C(C)C)cc1,6.3,12.5,.,-0.135,0.9,0.9
CCOC(=O)c1sc2nccc(N(C)C)c2c1N=CNOC,50.3*,5.9,-0.28,0.79,0.9,0.5
O=C(CCl)Nc1cc(-c2ccccc2)nn1-c1ccccc1,59.5*,83.4*,-0.73,.,0.2,0.4
O=C(Nc1ccccc1C(=O)NCc1ccccc1)c1ccccc1,54.1*,15.9,-2.28,-1.27,0.8,0.5
COCCn1nnnc1CN1CCC(C)CC1,.,.,-0.2,0.0605,.,.
O=c1cc(CSc2nnnn2-c2ccccc2)nc(Nc2ccc(F)cc2)[nH]1,14.6,-4.5,-1.35,0.231,1,0.9
S=C(N=Nc1ccccc1)NNc1ccccc1,.,.,.,-0.0163,.,.
COc1ccc(C2C(C(=O)OCC3CCCO3)=C(C)NC3=C2C(=O)CC(c2ccco2)C3)cc1O (configuration not stated),33.1,17.7,-0.51,0.0273,0.8,0.7
O=C1OCC(CO)(CO)N=C1NNc1ccccc1Cl,28.5,50.3*,0.84,0.24,0.5,0.7
CCC(CC)C1C(C#N)=C(N)Oc2n[nH]c(C)c21 (configuration not stated),57.1*,82.2*,0.11,-0.228,0.2,0.4
CCN(CC)CCCNS(=O)(=O)c1ccc(OC)cc1,7.1,2.7,0.32,-2.72,1,0.9
CCOC(=O)C[n+]1c(C)ccc2c1CCC2,.,.,-0.12,0.383,.,.
